Source: PubChem BioAssay
Hits are enriched below; roughly 9.4% of the tested compounds scored in any of these assays.
HTT aggregate: mutant huntingtin aggregation inhibition; PC12 HttQ103-GFP aggregates, Acumen cytometry, 40 h; Potency, µM (highest dose often 46.1 µM), for inactives: top-dose activity change, negative = inhibition, actives largely listed as inhibitors; hit rate 1.1% among 220,000; note: potency is the fitted concentration of half-maximal effect; % is set by controls: 0 for no effect and ±100 for the full control effect; nearly all actives have a fitted effect of over 60% in size
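Aggregate formation scored by laser-scanning cytometer (488 excitation, 500–530 emission) in lysed PC12 cells expressing Q103-GFP after 100 nM tebufenozide induction; library tested in dose series, with ATPLite reagent added in the multiplex.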
IMPase Li cell: IMPase inhibition in cells with lithium potentiation; Potency, µM (series often up to 59.4 µM), for the others: at the top dose activity, negative = IMPase inhibition, actives largely listed as inhibitors; AID 1457; CHO-M1 cells, IP1 TR-FRET (IP-One), carbachol + lithium; hit rate 0.35% among 210,000;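 note: IP1 builds up when IMPase is blocked and the TR-FRET signal falls; potency is the fitted concentration of half-maximal effect; plate controls were basal vehicle for no effect and high inhibitor control for full effect; nearly all actives have a fitted effect of over 50% in size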
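CHO-M1, 2000 cells/well, 16–30 h culture; cpd + low Li+, 30 min 37C; lysis with d2-IP1/Eu-anti-IP1 Ab, 10 min RT; TR-FRET 665/620 ratio and 620 channel; AC50 via Hill.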
HPGD block: HPGD (human) dehydrogenase inhibition | purified HPGD, NADH fluorescence kinetic, PGE2 substrate | AID 894 | Potency, µM, inactives show at the highest dose activity change, negative = inhibition, most hits filed as inhibitors | hit rate 4.3% among 150,000; active = well fitted inhibition curve with a large enough effect, not every such curve was filed as active; inconclusive = small, poorly fitted or top-dose-only effect, or another doubt; inactive = no such curve, though single readings can be large or run the other way; note: potency is the fitted concentration of half-maximal effect; % is set by controls: 0 for no effect and ±100 for the full control effect
Target sequence (P15428 whole entry, looked up): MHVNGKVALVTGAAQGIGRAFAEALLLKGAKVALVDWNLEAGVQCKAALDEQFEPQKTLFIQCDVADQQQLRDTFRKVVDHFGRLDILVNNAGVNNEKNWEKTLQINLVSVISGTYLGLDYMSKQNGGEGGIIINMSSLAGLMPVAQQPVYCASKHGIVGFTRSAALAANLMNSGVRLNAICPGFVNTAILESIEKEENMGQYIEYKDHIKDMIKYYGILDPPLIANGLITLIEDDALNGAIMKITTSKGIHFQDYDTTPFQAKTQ
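NADH formation kinetics: reaction with 30 uM PGE2 and 1 mM NAD+ (final), 20 nM enzyme, Tris-HCl pH 8 with Tween 20, after 15 min compound preincubation at room temperature. Fluorescence change, last versus first of five reads.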
IMPase cell inh: cell-permeable inhibitors of inositol monophosphatase (IMPase). P97697. 120,000 tested, under 10 active. CHO-M1 cells, IP1 accumulation, HTRF TR-FRET ratio. inhibition (IP1 accumulation), % at 46.1 µM; active = well fitted curve in the direction sought with a large enough effect in the signal ratio, not every such curve was filed as active; inconclusive = small, poorly fitted or top-dose-only effect, or a change in a side signal; inactive = no such curve, though single readings can be large or run the other way; the % refers to the signal ratio;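 note: cells stimulated with carbachol in lithium chloride buffer; plate controls were DMSO basal wells for no effect and reference inhibitor wells for full effect; higher means more IMPase inhibition seen as more IP1 and lower FRET ratio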
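CHO-M1 cells (CHO stably expressing M1 receptor), compound up to 46 uM final, stimulated with carbachol (50 uM as added) in buffer with 50mM LiCl, pH 7.4, 30 min at 37C. Cytosolic IP1 read by TR-FRET; AC50 from Hill fits.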
HTT ATP protect: Huntington cell model cytoprotection by ATP luminescence. PC12 HTT-Q103 induced, cytoprotection, ATP luminescence, 40 h. Potency, µM (series often up to 56.4 µM), without a hit: cytoprotection (ATP increase), usual class: activators. hit rate 0.14% among 230,000. AID 1471; note: potency is the fitted concentration of half-maximal effect; % of control where 0% means no effect; nearly all actives have a fitted effect of over 45% in size
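PC12 cells with ecdysone-inducible HTT exon 1 Q103-GFP, induced with 100 nM tebufenozide and co-treated with library compounds in a dose series (1536-well, 1500 cells/well). Cytoprotection read as ATP content by ATPlite luminescence.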
ALDH1A1 inh: blocks purified human ALDH1A1 activity. hit rate 7.3% among 220,000. Purified ALDH1A1, NADH fluorescence, propionaldehyde substrate. P00352. Potency, µM (top dose mostly 75.3 µM), without a hit: at the top dose activity, negative = inhibition, usual class: inhibitors. AID 1030; active = well fitted inhibition curve with a large enough effect, not every such curve was filed as active; inconclusive = small, poorly fitted or top-dose-only effect, or another doubt; inactive = no such curve, though single readings can be large or run the other way;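 note: potency is the fitted concentration of half-maximal effect; plate controls were no enzyme wells and a reference inhibitor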
Target sequence (P00352 whole entry, looked up): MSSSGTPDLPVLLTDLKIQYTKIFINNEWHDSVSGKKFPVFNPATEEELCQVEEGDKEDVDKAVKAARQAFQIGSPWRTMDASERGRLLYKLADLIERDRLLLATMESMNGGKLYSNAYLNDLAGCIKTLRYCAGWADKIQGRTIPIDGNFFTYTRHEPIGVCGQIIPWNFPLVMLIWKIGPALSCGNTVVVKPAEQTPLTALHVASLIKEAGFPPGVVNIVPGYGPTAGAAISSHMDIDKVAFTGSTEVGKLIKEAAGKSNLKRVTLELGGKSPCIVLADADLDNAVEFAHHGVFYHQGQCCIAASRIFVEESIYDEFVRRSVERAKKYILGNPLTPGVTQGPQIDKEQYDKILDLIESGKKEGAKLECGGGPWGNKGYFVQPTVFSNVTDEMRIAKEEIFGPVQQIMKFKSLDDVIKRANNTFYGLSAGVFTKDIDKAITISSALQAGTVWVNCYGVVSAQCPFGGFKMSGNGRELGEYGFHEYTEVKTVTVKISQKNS
The depositor's hits bear a star; [ ] = remark or other dose. Unless noted, calls come from the whole dose curve; as a rule, active = well fitted curve in the direction sought with a large enough effect; inconclusive = small, poorly fitted or top-dose-only effect, or another doubt; inactive = no such curve, though single readings can be large; an effect the other way counts as inactive or inconclusive.

What do the screens show for `CCN(CC)CCCCn1c(-c2ccccc2)nc2c(NCc3ccccc3)nc(C)nc21`?
IMPase Li cell: 10%; HPGD block: inconclusive; HTT ATP protect: -51%; ALDH1A1 inh: inconclusive

Results for COc1ccccc1Cn1[nH]nnc1=S ?
HTT aggregate: -11%[9.22 µM]; HTT ATP protect: 3%[10 µM]; ALDH1A1 inh: 4µM*

What do the screens show for `COc1cc(Br)cc2cc(C(=O)N3CCN(C(=O)c4ccco4)CC3)c(=O)oc12`?
HTT aggregate: -13%; IMPase Li cell: 22%[38.3 µM]; HPGD block: -19%; IMPase cell inh: 9; HTT ATP protect: 9%[10 µM]; ALDH1A1 inh: inconclusive

How did COc1ccc(-c2coc3c(O)c(OC)ccc3c2=O)cc1 do in these assays?
IMPase Li cell: 21%; HPGD block: -17%; ALDH1A1 inh: inconclusive

How did Cc1nnc(SCC2=C(C(=O)O)N3C(=O)[C@@H](NC(=O)Cn4cnnn4)[C@@H]3SC2)s1 do in these assays?
IMPase Li cell: -2%; HPGD block: -9%; IMPase cell inh: 0[20.6 µM]; HTT ATP protect: inconclusive; ALDH1A1 inh: 5%[20.9 µM]

Results for Cc1ccccc1OCCc1c(C)[nH]c(=S)[nH]c1=O ?
HTT aggregate: 18%; IMPase Li cell: 6%; HTT ATP protect: -50%[10 µM]; ALDH1A1 inh: 20µM*

Results for Clc1ccc2c(N3CCC(CCC4CCN(c5ncnc6cc(Cl)ccc56)CC4)CC3)ncnc2c1 ?
IMPase Li cell: 7%; HPGD block: -4%; HTT ATP protect: -8%[10 µM]; ALDH1A1 inh: -6%[13.5 µM]

How did COc1cc2c(cc1OC)C(c1ccccc1O)N(C1CC(=O)N(c3ccccc3)C1=O)CC2 (configuration not stated) do in these assays?
HTT aggregate: -8%; IMPase Li cell: 9%[38.3 µM]; HPGD block: -13%; IMPase cell inh: -16; HTT ATP protect: -3%; ALDH1A1 inh: 13µM*

How did COc1ccc(-c2nc3n(n2)C(c2ccccc2F)C(C(=O)Nc2cccnc2)=C(C)N3)cc1OC (configuration not stated) do in these assays?
IMPase cell inh: 14

What do the screens show for `Clc1cccc(NCc2nnc(SCc3ccc(Cl)cc3Cl)o2)c1`?
HTT aggregate: inconclusive; IMPase Li cell: 20%; HPGD block: -15%; IMPase cell inh: 1; HTT ATP protect: 0%[1.9 µM]; ALDH1A1 inh: -9%

Results for CCN(CC)CCNC(=O)c1c(C)[nH]c(/C=C2\C(=O)Nc3ccc(F)cc32)c1C ?
HTT aggregate: inconclusive; HTT ATP protect: -353%

Results for O=C1c2ccccc2CN1CCSC(=S)N1CCOCC1 ?
HTT aggregate: 10%; IMPase Li cell: -2%; HPGD block: 28µM*; HTT ATP protect: 9%[10 µM]; ALDH1A1 inh: inconclusive

How did CCN1CCN(Cc2ccc(NC(=O)c3ccc(C)c(NC(=O)c4nccn4C)c3)cc2C(F)(F)F)CC1 do in these assays?
HTT aggregate: -16%[9.22 µM]; HTT ATP protect: -12%[10 µM]

How did Clc1ccccc1-c1nc(NCc2cccnc2)c2ccccc2n1 do in these assays?
IMPase Li cell: -3%; HTT ATP protect: 1%; ALDH1A1 inh: inconclusive

How did COCC(C)NC(C(=O)Nc1ccc(C)c(Cl)c1)c1ccccc1 (configuration not stated) do in these assays?
HTT aggregate: 6%; IMPase Li cell: 33%[38.3 µM]; HPGD block: -11%; IMPase cell inh: 3; HTT ATP protect: 5%; ALDH1A1 inh: inconclusive

Results for Cc1cccc(N2C(=O)CN(Cc3sccc3C)C2=S)c1 ?
HTT aggregate: -19%; IMPase Li cell: 5%; HPGD block: 14µM*; HTT ATP protect: 25%[10 µM]; ALDH1A1 inh: -1%

What do the screens show for `COc1ccc(C=NCC2OCCc3ccccc32)cc1OC` (configuration not stated)?
HTT aggregate: 19%; IMPase Li cell: 2%; HPGD block: -7%; HTT ATP protect: -8%[10 µM]; ALDH1A1 inh: inconclusive

What do the screens show for `CC(C)(C)OC(=O)C(Cc1ccc(OC(C)(C)C)cc1)NC(=O)CNC(=O)OCc1ccccc1` (configuration not stated)?
HTT aggregate: 14%; IMPase Li cell: -1%; HPGD block: -6%; HTT ATP protect: -1%[10 µM]; ALDH1A1 inh: inconclusive

How did NC(=O)c1cc(C(=O)c2cccc(Cl)c2Cl)c[nH]1 do in these assays?
HTT aggregate: -21%; IMPase Li cell: 7%; HTT ATP protect: -4%; ALDH1A1 inh: inconclusive

How did CN(C)C(=O)CN1CCN(C(=O)CCl)CC1 do in these assays?
HTT aggregate: -2%; IMPase Li cell: -7%; HTT ATP protect: 8%; ALDH1A1 inh: 2.8µM*

How did CC(=O)Cc1nsc(Nc2ccc(F)cc2)n1 do in these assays?
HTT aggregate: -14%; IMPase Li cell: 2%; HTT ATP protect: -41%; ALDH1A1 inh: -4%

How did CCCCC[C@H](O)/C=C/C=C\C=C\[C@@H](O)C/C=C\CCCC(=O)O do in these assays?
IMPase Li cell: 17%; HPGD block: -16%; HTT ATP protect: 26%; ALDH1A1 inh: -3%

What do the screens show for `Oc1[nH]c(=S)sc1C=C1N=c2ccccc2=N1`?
HTT aggregate: -7%[9.22 µM]; HTT ATP protect: 8%[10 µM]; ALDH1A1 inh: 6%

What do the screens show for `Nc1ccc(N(c2ccccc2)c2ccc(N)cc2)cc1`?
HTT aggregate: 9%; IMPase Li cell: -2%[38.3 µM]; HPGD block: -4%; IMPase cell inh: 3; HTT ATP protect: 20%; ALDH1A1 inh: 8.9µM*

How did O=C(O)CCC(=O)N1CCc2cc(S(=O)(=O)NC3CCCc4ccccc43)ccc21 (configuration not stated) do in these assays?
HTT aggregate: -9%; IMPase cell inh: -5; HTT ATP protect: -4%; ALDH1A1 inh: inconclusive

How did CCOC(=O)C1CCCN(S(=O)(=O)c2ccc(NC(C)=O)cc2)C1 (configuration not stated) do in these assays?
HTT aggregate: 13%[9.22 µM]; IMPase Li cell: 3%; HTT ATP protect: 28%[10 µM]; ALDH1A1 inh: 2.8µM*

How did N=C1[C@@H](O)[C@]2(I)c3ccccc3N3C(=N)[C@H](O)[C@@H]4c5ccccc5N1[C@@H]4[C@@H]32 do in these assays?
IMPase Li cell: -9%; HPGD block: 4µM*; HTT ATP protect: 5%[10 µM]; ALDH1A1 inh: -4%[13.5 µM]

How did COc1ccc(C(=O)CC2(O)C(=O)N(CCc3ccccc3)c3ccc(Br)cc32)cc1OC (configuration not stated) do in these assays?
IMPase cell inh: 3

What do the screens show for `CCOC(=O)c1snc(-c2ccc(F)cc2)c1N`?
HTT aggregate: -15%; IMPase Li cell: -25%[38.3 µM]; HPGD block: inconclusive; IMPase cell inh: 1; HTT ATP protect: 14%[10 µM]; ALDH1A1 inh: 10µM*
